# Measured values published in PMC8384837, “Expanding the binding specificity for RNA recognition by a PUF domain”.
# Substitutions are numbered along the chain they refer to.
# Key:
# Assay in all cases: yeast three-hybrid, YBZ-1, SC-Leu-His + 0.5 mM 3-AT, 4 days
# Conditions in all cases: tags: N-Gal4 AD-HA kept; label: inside an RPR1-promoter hybrid RNA with tandem MS2 sites; ssRNA
# PUM1 PUF domain R5-NGC = PUM1 PUF domain R5-NGC (Homo sapiens, UniProt Q14671 828-1176, C1007N;R1008G;Q1011C)
# Method in brief: (§1)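 Each repeat of the Pumilio-1 PUF domain was randomized at its three base-contacting residues, and these libraries were co-expressed from a centromeric plasmid with matching RNA elements in strain YBZ-1. After four days on SC-Leu (input) or SC-Leu-His + 0.5 mM 3-AT (selection), the repeat regions were PCR-amplified and Illumina-sequenced. The interaction score compares variant frequency between input and selection as a log change, computed in log2 with a pseudocount of 1 for absent variants.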
# PUM1 PUF domain R6-AFR = biological target: T1, PUM1 PUF domain R6-AFR (Homo sapiens, UniProt Q14671 828-1176, N1043A;Y1044F;Q1047R)
# T1 sequence: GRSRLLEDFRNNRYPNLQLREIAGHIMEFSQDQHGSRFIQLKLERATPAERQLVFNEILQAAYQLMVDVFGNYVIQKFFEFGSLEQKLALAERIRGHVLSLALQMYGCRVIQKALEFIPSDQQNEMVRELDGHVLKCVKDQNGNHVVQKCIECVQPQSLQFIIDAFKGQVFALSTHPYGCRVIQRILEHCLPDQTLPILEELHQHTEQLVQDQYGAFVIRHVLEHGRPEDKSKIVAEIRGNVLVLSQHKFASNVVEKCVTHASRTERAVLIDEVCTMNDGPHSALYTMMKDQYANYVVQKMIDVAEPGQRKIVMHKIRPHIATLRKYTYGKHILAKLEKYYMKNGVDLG
# Method in brief: as §1
# PUM1 PUF domain R5-FRV = PUM1 PUF domain R5-FRV (Homo sapiens, UniProt Q14671 828-1176, C1007F;Q1011V)
# Method in brief: as §1
# PUM1 PUF domain R5-RNS = PUM1 PUF domain R5-RNS (Homo sapiens, UniProt Q14671 828-1176, C1007R;R1008N;Q1011S)
# Method in brief: as §1
# PUM1 PUF domain R5-NAI = PUM1 PUF domain R5-NAI (Homo sapiens, UniProt Q14671 828-1176, C1007N;R1008A;Q1011I)
# Method in brief: as §1
# PUM1 PUF domain R2-KIG = PUM1 PUF domain R2-KIG (Homo sapiens, UniProt Q14671 828-1176, N899K;Y900I;Q903G)
# Method in brief: as §1
# PUM1 PUF domain R2-LWR = PUM1 PUF domain R2-LWR (Homo sapiens, UniProt Q14671 828-1176, N899L;Y900W;Q903R)
# Method in brief: as §1
# PUM1 PUF domain R4-DHV = PUM1 PUF domain R4-DHV (Homo sapiens, UniProt Q14671 828-1176, N971D;Q975V)
# Method in brief: as §1
# PUM1 PUF domain R6-TFD = biological target: T2, PUM1 PUF domain R6-TFD (Homo sapiens, UniProt Q14671 828-1176, N1043T;Y1044F;Q1047D)
# T2 sequence: T1 sequence with A216T, R220D
# Method in brief: as §1
# PUM1 PUF domain R1-KTY = PUM1 PUF domain R1-KTY (Homo sapiens, UniProt Q14671 828-1176, S863K;R864T;Q867Y)
# Method in brief: as §1
# PUM1 PUF domain R5-TRY = PUM1 PUF domain R5-TRY (Homo sapiens, UniProt Q14671 828-1176, C1007T;Q1011Y)
# Method in brief: as §1
# PUM1 PUF domain R3-PFY = PUM1 PUF domain R3-PFY (Homo sapiens, UniProt Q14671 828-1176, C935P;R936F;Q939Y)
# Method in brief: as §1
# PUM1 PUF domain R4-TRG = PUM1 PUF domain R4-TRG (Homo sapiens, UniProt Q14671 828-1176, N971T;H972R;Q975G)
# Method in brief: as §1
# PUM1 PUF domain R6-GYK = biological target: T3, PUM1 PUF domain R6-GYK (Homo sapiens, UniProt Q14671 828-1176, N1043G;Q1047K)
# T3 sequence: T1 sequence with A216G, F217Y, R220K
# Method in brief: as §1
# PUM1 PUF domain R6-NFL = biological target: T4, PUM1 PUF domain R6-NFL (Homo sapiens, UniProt Q14671 828-1176, Y1044F;Q1047L)
# T4 sequence: T1 sequence with A216N, R220L
# Method in brief: as §1
# PUM1 PUF domain R1-QGR = PUM1 PUF domain R1-QGR (Homo sapiens, UniProt Q14671 828-1176, S863Q;R864G;Q867R)
# Method in brief: as §1
# PUM1 PUF domain R1-GRN = PUM1 PUF domain R1-GRN (Homo sapiens, UniProt Q14671 828-1176, S863G;Q867N)
# Method in brief: as §1
# PUM1 PUF domain R5-RKQ = PUM1 PUF domain R5-RKQ (Homo sapiens, UniProt Q14671 828-1176, C1007R;R1008K)
# Method in brief: as §1
# PUM1 PUF domain R1-KMC = PUM1 PUF domain R1-KMC (Homo sapiens, UniProt Q14671 828-1176, S863K;R864M;Q867C)
# Method in brief: as §1
# PUM1 PUF domain R7-KWN = PUM1 PUF domain R7-KWN (Homo sapiens, UniProt Q14671 828-1176, S1079K;N1080W;E1083N)
# Method in brief: as §1
sequence,measurement,setting,value
GGCUAGAACUAGUGGAUCCCCCGGCGCCCGGCGGCUCGAGCCCGGGUAAGUGUGAAUAGUCUGCAUGCCGCCGGGCGCCAUGCCUGCAGGUCGACUCUAGAAAACAUG,binding signal,PUM1 PUF domain R5-NGC,3.12 log2 enrichment (interaction score)
GGCUAGAACUAGUGGAUCCCCCGGCGCCCGGCGGCUCGAGCCCGGGUAAGUGCAAAUAGUCUGCAUGCCGCCGGGCGCCAUGCCUGCAGGUCGACUCUAGAAAACAUG,binding signal,PUM1 PUF domain R6-AFR,4.86 log2 enrichment (interaction score)
GGCUAGAACUAGUGGAUCCCCCGGCGCCCGGCGGCUCGAGCCCGGGUAAGUGUUAAUAGUCUGCAUGCCGCCGGGCGCCAUGCCUGCAGGUCGACUCUAGAAAACAUG,binding signal,PUM1 PUF domain R5-FRV,2.68 log2 enrichment (interaction score)
same,binding signal,PUM1 PUF domain R5-RNS,4.14 log2 enrichment (interaction score)
same,binding signal,PUM1 PUF domain R5-NAI,3.43 log2 enrichment (interaction score)
GGCUAGAACUAGUGGAUCCCCCGGCGCCCGGCGGCUCGAGCCCGGGUAAGUGUAAAGAGUCUGCAUGCCGCCGGGCGCCAUGCCUGCAGGUCGACUCUAGAAAACAUG,binding signal,PUM1 PUF domain R2-KIG,3.17 log2 enrichment (interaction score)
same,binding signal,PUM1 PUF domain R2-LWR,1.92 log2 enrichment (interaction score)
GGCUAGAACUAGUGGAUCCCCCGGCGCCCGGCGGCUCGAGCCCGGGUAAGUGUACAUAGUCUGCAUGCCGCCGGGCGCCAUGCCUGCAGGUCGACUCUAGAAAACAUG,binding signal,PUM1 PUF domain R4-DHV,5.75 log2 enrichment (interaction score)
GGCUAGAACUAGUGGAUCCCCCGGCGCCCGGCGGCUCGAGCCCGGGUAAGUGUAAAAAGUCUGCAUGCCGCCGGGCGCCAUGCCUGCAGGUCGACUCUAGAAAACAUG,binding signal,PUM1 PUF domain R2-LWR,3.68 log2 enrichment (interaction score)
GGCUAGAACUAGUGGAUCCCCCGGCGCCCGGCGGCUCGAGCCCGGGUAAGUGGAAAUAGUCUGCAUGCCGCCGGGCGCCAUGCCUGCAGGUCGACUCUAGAAAACAUG,binding signal,PUM1 PUF domain R6-TFD,4.99 log2 enrichment (interaction score)
GGCUAGAACUAGUGGAUCCCCCGGCGCCCGGCGGCUCGAGCCCGGGUAAGUGUAAAUUGUCUGCAUGCCGCCGGGCGCCAUGCCUGCAGGUCGACUCUAGAAAACAUG,binding signal,PUM1 PUF domain R1-KTY,3.93 log2 enrichment (interaction score)
GGCUAGAACUAGUGGAUCCCCCGGCGCCCGGCGGCUCGAGCCCGGGUAAGUGUAAAUAGUCUGCAUGCCGCCGGGCGCCAUGCCUGCAGGUCGACUCUAGAAAACAUG,binding signal,PUM1 PUF domain R5-TRY,4.49 log2 enrichment (interaction score)
same,binding signal,PUM1 PUF domain R3-PFY,4.24 log2 enrichment (interaction score)
same,binding signal,PUM1 PUF domain R6-AFR,4.43 log2 enrichment (interaction score)
same,binding signal,PUM1 PUF domain R4-TRG,5.35 log2 enrichment (interaction score)
same,binding signal,PUM1 PUF domain R6-GYK,2.87 log2 enrichment (interaction score)
same,binding signal,PUM1 PUF domain R6-NFL,5.25 log2 enrichment (interaction score)
GGCUAGAACUAGUGGAUCCCCCGGCGCCCGGCGGCUCGAGCCCGGGUAAGUGUAAAUCGUCUGCAUGCCGCCGGGCGCCAUGCCUGCAGGUCGACUCUAGAAAACAUG,binding signal,PUM1 PUF domain R1-QGR,2.69 log2 enrichment (interaction score)
same,binding signal,PUM1 PUF domain R1-GRN,3.33 log2 enrichment (interaction score)
GGCUAGAACUAGUGGAUCCCCCGGCGCCCGGCGGCUCGAGCCCGGGUAAGUGUCAAUAGUCUGCAUGCCGCCGGGCGCCAUGCCUGCAGGUCGACUCUAGAAAACAUG,binding signal,PUM1 PUF domain R5-RKQ,3.43 log2 enrichment (interaction score)
same,binding signal,PUM1 PUF domain R5-FRV,1.98 log2 enrichment (interaction score)
same,binding signal,PUM1 PUF domain R5-RNS,3.43 log2 enrichment (interaction score)
GGCUAGAACUAGUGGAUCCCCCGGCGCCCGGCGGCUCGAGCCCGGGUAAGUGUAAAUGGUCUGCAUGCCGCCGGGCGCCAUGCCUGCAGGUCGACUCUAGAAAACAUG,binding signal,PUM1 PUF domain R1-KMC,3.4 log2 enrichment (interaction score)
same,binding signal,PUM1 PUF domain R1-GRN,1.19 log2 enrichment (interaction score)
GGCUAGAACUAGUGGAUCCCCCGGCGCCCGGCGGCUCGAGCCCGGGUAAGUGUAUAUAGUCUGCAUGCCGCCGGGCGCCAUGCCUGCAGGUCGACUCUAGAAAACAUG,binding signal,PUM1 PUF domain R4-DHV,6.27 log2 enrichment (interaction score)
GGCUAGAACUAGUGGAUCCCCCGGCGCCCGGCGGCUCGAGCCCGGGUAAGUCUAAAUAGUCUGCAUGCCGCCGGGCGCCAUGCCUGCAGGUCGACUCUAGAAAACAUG,binding signal,PUM1 PUF domain R7-KWN,5.98 log2 enrichment (interaction score)
